Data: PubChem BioAssay
Active and inactive are the calls of the source.

Key:
[1] = system: PRMT1 (protein arginine N-methyltransferase 1); experiment: small molecules binding arginine methyltransferase PRMT1 – biochemical, small-molecule microarray, 635 nm fluorescence, primary screen (AID 1088); settings: higher = more signal;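 also: binding of Prmt1 protein to compounds spotted on small-molecule microarray slides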
[2] = growth effects on S. cerevisiae YJM789 – YJM789 clinical isolate, OD600, 24 h, basal, primary screen (AID 1089); settings: higher = more signal, called active from +8 up or from −8 down;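 also: growth of clinical yeast isolate S. cerevisiae YJM 789 seeded 1000 cells per well; test concentration not given here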
[3] = S. pombe growth modifiers, basal conditions – strain 972, OD600, 24 h, no modulator, primary screen (AID 1090);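 also: basal condition with compound alone and no growth modifier present; test concentration not given here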; settings: S. pombe 972 growth, higher = more signal, called active from +8 up or from −8 down
[4] = budding yeast growth modifiers under rapamycin – strain BY4716, OD600, 96 h, primary screen (AID 1091); also: test concentration not given here; settings: S. cerevisiae BY4716 + rapamycin, higher = more signal, called active from +8 up or from −8 down
[5] = target: Torsin-1A-interacting protein 2 (Homo sapiens) (UniProt Q8NFQ8); experiment: small molecules binding lysate-expressed LULL1 – cell lysate, human LULL1 lysate, 635/667 nm fluorescence, primary screen (AID 1092); settings: small-molecule microarray, hLULL1 lysate binding, 635 nm fluorescence; higher = more signal;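 also: probe is lysate of COS7 cells overexpressing human LULL1; score merges per-feature 667 nm fluorescence with signal-to-noise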
[6] = optical density change of DRC41 E. coli – strain DRC41, OD650, 24 h, E. coli filamentation project, primary screen (AID 1093);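 also: MC1000 strain lacking acrAB efflux and sulA so SOS filamentation is blocked; test concentration not given here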; settings: E. coli DRC41 growth, higher = more signal, called active from +8 up or from −8 down
[7] = probe aLefty2 binding to arrayed compounds – biochemical, biotinylated probe, 635/667 nm fluorescence, primary screen (AID 1094); settings: small-molecule microarray, higher = more signal;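 also: score merges spot fluorescence near 667 nm with spot signal-to-noise ratio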
[8] = system: Noggin (protein binding on small-molecule microarray); experiment: small molecules binding Noggin protein – biochemical, 635/667 nm fluorescence, primary screen (AID 1095); settings: 635 nm fluorescence, higher = more signal;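 also: score merges 667 nm feature fluorescence with signal to noise over triplicate slides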
[9] = target: Neurogenic locus notch homolog protein 3 (Homo sapiens) (UniProt Q9UM47); experiment: small molecules binding NOTCH3 protein – biochemical, 635/667 nm fluorescence, primary screen (AID 1096); settings: small-molecule microarray, 635 nm fluorescence, higher = more signal
[10] = probe aEGFR binding to arrayed compounds – biochemical, biotinylated probe, 635/667 nm fluorescence, primary screen (AID 1097); settings: small-molecule microarray, higher = more signal;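 also: probe is a biotinylated anti-EGFR antibody binding compounds printed on slides; score combines fluorescence near 667 nm and signal to noise of each spot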

Chain of Neurogenic locus notch homolog protein 3 (Homo sapiens) (Q9UM47 whole entry, looked up): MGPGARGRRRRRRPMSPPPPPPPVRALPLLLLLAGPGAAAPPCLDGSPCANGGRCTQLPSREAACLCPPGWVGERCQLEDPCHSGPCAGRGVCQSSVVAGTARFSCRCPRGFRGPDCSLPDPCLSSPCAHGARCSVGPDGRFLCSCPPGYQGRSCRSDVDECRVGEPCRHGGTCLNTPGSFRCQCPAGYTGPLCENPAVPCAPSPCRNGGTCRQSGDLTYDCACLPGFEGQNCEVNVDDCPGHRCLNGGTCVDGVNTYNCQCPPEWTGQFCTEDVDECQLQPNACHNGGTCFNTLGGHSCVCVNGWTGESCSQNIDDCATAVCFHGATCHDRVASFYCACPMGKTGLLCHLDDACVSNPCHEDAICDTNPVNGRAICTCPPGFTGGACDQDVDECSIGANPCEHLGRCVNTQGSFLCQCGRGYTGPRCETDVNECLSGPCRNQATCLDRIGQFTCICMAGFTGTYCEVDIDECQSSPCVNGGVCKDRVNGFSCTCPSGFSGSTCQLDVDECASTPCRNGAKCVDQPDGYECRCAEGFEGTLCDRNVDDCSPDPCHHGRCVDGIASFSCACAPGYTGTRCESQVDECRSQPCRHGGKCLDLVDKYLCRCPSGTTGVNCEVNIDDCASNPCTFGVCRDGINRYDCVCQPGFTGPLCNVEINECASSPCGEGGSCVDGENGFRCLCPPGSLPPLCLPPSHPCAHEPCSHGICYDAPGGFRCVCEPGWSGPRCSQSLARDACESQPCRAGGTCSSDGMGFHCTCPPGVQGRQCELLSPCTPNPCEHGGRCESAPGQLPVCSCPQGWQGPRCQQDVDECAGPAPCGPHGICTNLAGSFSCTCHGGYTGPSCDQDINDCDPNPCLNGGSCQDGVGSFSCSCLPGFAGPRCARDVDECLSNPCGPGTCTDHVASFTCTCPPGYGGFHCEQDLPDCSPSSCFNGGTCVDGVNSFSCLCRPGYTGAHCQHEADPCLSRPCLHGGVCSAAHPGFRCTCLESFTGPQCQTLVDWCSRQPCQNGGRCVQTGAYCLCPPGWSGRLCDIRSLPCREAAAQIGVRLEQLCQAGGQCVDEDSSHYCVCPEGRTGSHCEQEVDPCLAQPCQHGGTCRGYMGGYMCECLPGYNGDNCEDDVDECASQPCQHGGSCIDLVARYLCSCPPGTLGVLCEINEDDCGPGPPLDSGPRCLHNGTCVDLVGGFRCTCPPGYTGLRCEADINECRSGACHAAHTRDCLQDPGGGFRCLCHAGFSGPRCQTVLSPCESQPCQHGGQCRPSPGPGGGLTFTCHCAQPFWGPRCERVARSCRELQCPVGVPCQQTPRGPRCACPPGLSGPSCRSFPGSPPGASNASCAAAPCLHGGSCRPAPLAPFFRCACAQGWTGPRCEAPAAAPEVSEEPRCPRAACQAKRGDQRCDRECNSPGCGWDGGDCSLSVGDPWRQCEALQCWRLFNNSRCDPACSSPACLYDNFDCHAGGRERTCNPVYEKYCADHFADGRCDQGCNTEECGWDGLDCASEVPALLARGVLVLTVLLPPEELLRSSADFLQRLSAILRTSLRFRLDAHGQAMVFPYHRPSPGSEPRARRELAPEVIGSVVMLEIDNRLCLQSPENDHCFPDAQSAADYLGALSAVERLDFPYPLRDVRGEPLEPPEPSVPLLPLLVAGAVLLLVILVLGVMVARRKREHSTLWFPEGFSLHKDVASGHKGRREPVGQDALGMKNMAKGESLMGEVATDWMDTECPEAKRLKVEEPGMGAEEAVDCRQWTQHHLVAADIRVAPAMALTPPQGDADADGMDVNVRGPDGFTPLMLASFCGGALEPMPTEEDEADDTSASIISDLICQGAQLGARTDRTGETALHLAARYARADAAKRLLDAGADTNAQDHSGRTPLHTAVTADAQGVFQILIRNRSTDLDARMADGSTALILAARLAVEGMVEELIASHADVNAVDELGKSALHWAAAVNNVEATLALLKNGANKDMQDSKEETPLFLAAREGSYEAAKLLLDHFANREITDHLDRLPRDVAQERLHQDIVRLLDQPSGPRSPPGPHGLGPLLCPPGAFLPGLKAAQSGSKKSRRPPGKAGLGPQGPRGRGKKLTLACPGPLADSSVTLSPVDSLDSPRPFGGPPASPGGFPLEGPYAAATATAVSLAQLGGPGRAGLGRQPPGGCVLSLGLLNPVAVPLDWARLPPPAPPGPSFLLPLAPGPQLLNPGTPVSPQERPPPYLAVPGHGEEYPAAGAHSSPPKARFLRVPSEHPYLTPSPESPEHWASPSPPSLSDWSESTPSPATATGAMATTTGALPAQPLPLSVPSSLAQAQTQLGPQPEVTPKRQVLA
Chain of Torsin-1A-interacting protein 2 (Homo sapiens) (Q8NFQ8 whole entry, looked up): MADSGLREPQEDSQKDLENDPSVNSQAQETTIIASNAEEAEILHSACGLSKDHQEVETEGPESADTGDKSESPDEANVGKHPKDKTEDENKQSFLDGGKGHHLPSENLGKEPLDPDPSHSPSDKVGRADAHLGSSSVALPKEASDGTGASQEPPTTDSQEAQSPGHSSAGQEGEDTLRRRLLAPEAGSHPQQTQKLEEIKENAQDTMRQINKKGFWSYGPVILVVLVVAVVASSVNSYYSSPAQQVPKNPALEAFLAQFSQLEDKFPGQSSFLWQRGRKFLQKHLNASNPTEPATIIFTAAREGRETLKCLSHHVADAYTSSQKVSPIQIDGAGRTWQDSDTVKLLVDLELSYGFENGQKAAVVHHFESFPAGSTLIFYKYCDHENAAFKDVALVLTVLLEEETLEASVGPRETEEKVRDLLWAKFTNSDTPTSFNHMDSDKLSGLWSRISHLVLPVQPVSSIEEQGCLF

| SMILES | composite z-score [1] | z-score [2] | z-score [3] | z-score [4] | composite z-score [5] | z-score [6] | composite z-score [7] | composite z-score [8] | composite z-score [9] | composite z-score [10] |
| --- | --- | --- | --- | --- | --- | --- | --- | --- | --- | --- |
| CC[C@H]1C2=C3C(CC[C@H]4C(OC)OC[C@](C)([C@@H]34)N(C(=O)OC(C)(C)C)C2)C(CO)C1CO (stereo not given in full) | 1.4 | -1.22 (inactive) | 1.21 (inactive) | -0.565 (inactive) | 3.35 | -0.468 (inactive) | 0.762 | 0.0676 | 1.11 | 0.477 |
| CC1CC/C=C\[C@H]2OC34C=CCN(Cn5nnc6ccccc65)C(=O)[C@H]3N(C(C)CO)C(=O)[C@@H]4C2C(=O)O1 (stereo not given in full) | -0.151 | 0.799 (inactive) | 0.0528 (inactive) | 0.272 (inactive) | 2.22 | -0.224 (inactive) | -0.144 | -0.537 | -0.118 | -0.19 |
| CO[C@H]1O[C@H](CO)[C@@H](OC(=O)CCc2ccccc2)[C@@H]2OC(=O)[C@H](Cc3cccc(Br)c3)C/C=C/C[C@@H](Cc3cccc(Br)c3)C(=O)O[C@@H]12 | 0.922 | -4.85 (inactive) | -4.06 (inactive) | 3.62 (inactive) | 0.8 | 2.82 (inactive) | -0.134 | -0.6 | -0.791 | -0.186 |
| C=C(COC)/C(=C/C[C@@H](OC(C)=O)c1cccc(OCCO)c1)c1cc(C(=O)OC)ccc1OC | 0.602 | 0.036 (inactive) | -1.11 (inactive) | -1.03 (inactive) | 0.228 | 1.09 (inactive) | 0.0116 | 1.56 | 0.493 | -0.15 |
| Cc1ccc(S(=O)(=O)c2cc3oc2CC[C@@H](CO)NC(=O)N(C)Cc2cn(nn2)C[C@H](Cc2ccccc2)NC3=O)cc1 | 0.0985 | 0.342 (inactive) | -0.772 (inactive) | 0.0417 (inactive) | 1.66 | 2.79 (inactive) | -0.131 | 0.0818 | -0.773 | -0.156 |
| CC(C)N1CC=CC23O[C@@H]4/C=C\CCCOC(=O)C4[C@H]2C(=O)N(CCO)[C@@H]3C1=O (stereo not given in full) | 0.885 | -1.92 (inactive) | -3.04 (inactive) | -1.77 (inactive) | 1.95 | 3.25 (inactive) | -0.0766 | -0.715 | -0.0811 | -0.173 |
| CC(=O)Nc1ccc([C@H]2[C@H](C)CC[C@H]3C(=O)N4[C@@H](CC[C@@H](C)[C@@H]4c4ccc(NC(C)=O)cc4)C(=O)N32)cc1 | 1.53 | 0.817 (inactive) | -0.789 (inactive) | -0.145 (inactive) | 1.63 | 0.987 (inactive) | -0.185 | 0.651 | 0.897 | 0.107 |
| O=C1C2C=CC(C(O)C#Cc3ccccc3)N(Nc3ccccc3)C2C(=O)N1c1ccccc1 (stereo not given) | 0.398 | 0.132 (inactive) | -0.0141 (inactive) | 0.104 (inactive) | 2.95 | -0.389 (inactive) | 0.217 | -0.418 | 0.314 | -0.108 |
| CCOC(=O)C1=CC[C@@H](c2ccccc2)N(S(=O)(=O)c2ccc(C)cc2)[C@H]1C | 1.53 | 0.889 (inactive) | -0.212 (inactive) | 2.81 (inactive) | 3.41 | -0.607 (inactive) | 0.0018 | 0.672 | 1.09 | 0.114 |
| COc1cc2c(cc1OC)CN(C(=O)[C@H]1[C@@H]3C(=O)O[C@@H](c4ccccc4)[C@@H](c4ccccc4)N3[C@@H](c3ccc(O)cc3)[C@]13C(=O)Nc1ccc(C#CC4(O)CCCCCC4)cc13)CC2 | 1.41 | 0.377 (inactive) | 0.0581 (inactive) | 0.695 (inactive) | 3.75 | 0.206 (inactive) | 0.675 | 1.72 | 0.991 | 0.221 |
| CO[C@H]1COC(=O)[C@H](C)NC(=O)CC=C[C@@H](C)[C@H](NS(=O)(=O)c2ccc(C)cc2)COC(=O)CC=C[C@@H]1C | 0.0763 | -0.733 (inactive) | -0.635 (inactive) | -1.1 (inactive) | -0.876 | 0.119 (inactive) | -0.186 | 0.678 | -0.734 | -0.119 |
| C=CCC(OC(C)=O)[C@@H]1[C@@H](N(Cc2ccc(-c3ccccc3)cc2)C(=O)c2ccc(C)cc2)c2cc(OCCCO)ccc2N1C(=O)c1ccc(-c2ccccc2)cc1 (stereo not given in full) | -0.173 | -3.23 (inactive) | -1.88 (inactive) | -1.75 (inactive) | 0.554 | 0.65 (inactive) | 0.0026 | -0.404 | -0.532 | 0.039 |
| C=CCC(OC(C)=O)[C@@H]1[C@@H](N(Cc2cc3ccccc3o2)C(=O)Cc2ccc(F)cc2)c2cc(OCCCO)ccc2N1C(=O)c1ccc(-c2ccccc2)cc1 (stereo not given in full) | -1.44 | -0.277 (inactive) | -0.801 (inactive) | -0.76 (inactive) | 0.292 | 1.64 (inactive) | -0.0598 | -0.737 | -1.02 | -0.178 |
| C#C[C@H](O[Si](C#Cc1ccccc1)(C(C)C)C(C)C)c1ccccc1 | 0.0132 | -22.2 (active) | -20.1 (active) | -2.8 (inactive) | 0.504 | -0.227 (inactive) | -0.279 | -0.251 | -0.406 | -0.25 |
| C=C(CCCC)C(=O)CC[C@@H](OC(C)=O)c1ccccc1OCCO | 0.0077 | -0.837 (inactive) | -18.7 (active) | -1.57 (inactive) | -0.325 | 0.682 (inactive) | -0.214 | -0.61 | -0.524 | -0.232 |
| CCCC[C@@H]1C[C@H]1[C@@H](NC(=O)c1cccs1)c1ccc(Cl)cc1 | -0.117 | -0.0596 (inactive) | 0.806 (inactive) | 0.413 (inactive) | 0.795 | -1 (inactive) | -0.168 | -1.69 | -1.73 | -0.288 |
| COc1cc(CO)cc(I)c1O[C@H]1C=C(C(=O)NCCO)C[C@@H](NCCc2c[nH]c3ccccc23)[C@@H]1O | 1.39 | 0.004 (inactive) | -12.4 (active) | -2.09 (inactive) | 0.499 | 2.12 (inactive) | 0.341 | 0.947 | 0.705 | 0.192 |
| COC(=O)C[C@H]1O[C@]2(C(=O)N(C)c3ccccc32)[C@@H](C)[C@@H]1[Si](C)(C)c1ccc(OC)cc1 | 0.53 | -3.04 (inactive) | -16.7 (active) | -1.54 (inactive) | 0.49 | 1.67 (inactive) | -0.0667 | 1.07 | 0.622 | 0.0104 |
| C=C(COC)C(=O)CC[C@H](OC(=O)c1ccccc1-c1ccccc1C(=O)O)c1cccc(OCCO)c1 | 1.54 | -22.6 (active) | -20.5 (active) | -3.63 (inactive) | 4.32 | 0.573 (inactive) | -0.195 | 2.09 | 0.985 | 0.0004 |
| [N-]=[N+]=Nc1ccccc1C[C@@]1(C(=O)N2CCOCC2)N=C(c2ccc(OCCCO)cc2)O[C@@H]1c1ccccc1N=[N+]=[N-] | 1.56 | -0.822 (inactive) | -2.95 (inactive) | 1.56 (inactive) | 2.32 | 2.13 (inactive) | 0.369 | 0.8 | 1.09 | 0.0477 |
| C=CCN1C(=O)[C@@]2(Cc3ccccc3)N=C(c3ccc(OCCCO)cc3)O[C@H]2c2ccccc21 | 1.36 | -0.772 (inactive) | -5.06 (inactive) | 1.63 (inactive) | 2.77 | 0.612 (inactive) | 0.44 | 0.293 | 1.08 | 0.031 |
| C=CCC(OC(C)=O)[C@@H]1[C@@H](N(Cc2cccc3ccccc23)C(=O)Cc2ccc(F)cc2)c2cc(OCCCO)ccc2N1C(=O)Cc1ccc2ccccc2c1 (stereo not given in full) | 0.204 | -0.167 (inactive) | 1.1 (inactive) | -0.276 (inactive) | 0.594 | 0.348 (inactive) | -0.0197 | -0.594 | -0.0809 | -0.121 |
| COCC(=C=CC[C@H](O)c1ccc(OCCO)cc1)C[C@H](O)c1ccccn1 | 0.546 | 0.725 (inactive) | -1.05 (inactive) | -0.352 (inactive) | 1.38 | 1.06 (inactive) | -0.0216 | 0.0559 | -0.457 | -0.235 |
| Cc1ccc(S[C@]2(C(=O)O)CC(=O)N(Cc3ccccc3)[C@@H]2c2ccc(CO)cc2)cc1 | 0.191 | -0.179 (inactive) | -2.58 (inactive) | 0.215 (inactive) | 1.88 | 2.49 (inactive) | -0.0953 | -0.674 | -0.0738 | -0.136 |
| CCOC(=O)[C@H]1C/C=C/C[C@H](C(=O)OCC)C(=O)O[C@H]2[C@@H](OC)O[C@H](CO)[C@@H](OC(=O)Nc3ccc(Br)cc3)[C@@H]2OC1=O | 1.54 | 0.343 (inactive) | -2.37 (inactive) | 31.7 (active) | 2.93 | 2.91 (inactive) | 0.45 | 0.933 | 0.869 | -0.121 |
| CC[C@@H]1C=C(C(=O)O)[C@H](c2ccccc2)N1S(=O)(=O)c1ccc([N+](=O)[O-])cc1 | 0.372 | 0.308 (inactive) | -0.434 (inactive) | 0.632 (inactive) | 3.38 | -1.86 (inactive) | 0.0634 | -0.297 | 0.481 | 0.0276 |
| COc1cc(Cc2cc3c(c(CCc4ccccc4)n2)[Si](C(C)C)(C(C)C)OC3)cc(OC)c1OC | 0.735 | 0.238 (inactive) | -0.226 (inactive) | 0.0563 (inactive) | -0.244 | -1.02 (inactive) | -0.184 | 0.684 | 0.483 | 0.286 |
| CCN1C(C)=C(C(=O)OC)[C@@H](c2ccccc2)N2C(=O)[C@@]3(C(=O)OC)O[C@@]12[C@@H]1C(=O)N(c2ccccc2)C(=O)[C@@H]13 | 1.22 | -0.806 (inactive) | -1.23 (inactive) | -0.325 (inactive) | 1.2 | -0.0256 (inactive) | -0.19 | 1.21 | 0.983 | -0.087 |
| CC(C)[Si](OCCCNS(=O)(=O)c1ccc(Br)cc1)(C(C)C)C(C)C | 0.807 | -4.21 (inactive) | -3.02 (inactive) | -1.86 (inactive) | 0.716 | 3.1 (inactive) | 0.0278 | 0.578 | 1.11 | 0.0298 |
